{
  "source": "PubChem BioAssay (Tox21)",
  "note": "Records with an inconclusive call do not appear. A call without a number means that no potency is given here. Active and inactive are the calls of the source. Calls come from the whole dose curve; as a rule, active = well fitted activation curve with a large enough effect; inconclusive = small, poorly fitted or top-dose-only effect; inactive = flat fitted curve, though single readings scatter.",
  "data": [
    {"assay": "qHTS assay to identify small molecule phospholipidosis (PLD) inducers (AID 1259344)", "settings": "HepG2 phospholipidosis, LipidTOX Red imaging, 24 h; series mostly up to 38.3 µM", "how_it_was_run": "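Fluorescent phospholipid staining (LipidTOX Red) measured by automated microscopy in fixed HepG2 cells after 24 h treatment; nuclei counterstained with Hoechst 33342; amiodarone as reference inducer.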", "values": [
      {"smiles": "Cc1cccc(C)c1NC(=O)C1CCCCN1C", "note": "(centres undefined)", "Potency": "inactive"},
      {"smiles": "NCC(O)CC(=O)O", "note": "(centres undefined)", "Potency": "inactive"},
      {"smiles": "Nc1cc(Cl)c(NC2=NCCN2)c(Cl)c1", "Potency": "inactive"},
      {"smiles": "CCCCCCCCCCCCCC(=O)OCC(COP(=O)([O-])OCC[N+](C)(C)C)OC(=O)CCCCCCCCCCCCC", "note": "(centres undefined)", "Potency": "inactive"},
      {"smiles": "CC(=O)OCC1=C(C(=O)O)N2C(=O)[C@@H](NC(=O)Cc3ccccc3)[C@H]2SC1", "Potency": "inactive"},
      {"smiles": "c1ccc(-n2cnnn2)cc1", "Potency": "inactive"},
      {"smiles": "CCCCCCCCCCCCCCCCCCOCC(COP(=O)([O-])OCC[N+](C)(C)C)OC", "note": "(centres undefined)", "Potency": "inactive"},
      {"smiles": "COc1ccc([C@@H]2CC(=O)c3c(O)cc(O[C@@H]4O[C@H](CO[C@@H]5O[C@@H](C)[C@H](O)[C@@H](O)[C@H]5O)[C@@H](O)[C@H](O)[C@H]4O)cc3O2)cc1O", "Potency": "inactive"},
      {"smiles": "Cc1cc(CC(C)CC(C)(C)C)n(O)c(=O)c1", "note": "(centres undefined) (tested in a mixture with another compound)", "Potency": "inactive"},
      {"smiles": "C=CC[N+]1([C@H]2C[C@H]3[C@@H]4CC[C@H]5C[C@H](O)[C@@H](N6CCOCC6)C[C@]5(C)[C@H]4CC[C@]3(C)[C@H]2OC(C)=O)CCCC1", "Potency": "inactive"},
      {"smiles": "CO[C@H]1C[C@@H]2CC[C@@H](C)[C@@](O)(O2)C(=O)C(=O)N2CCCC[C@H]2C(=O)O[C@H]([C@H](C)C[C@@H]2CC[C@@H](O)[C@H](OC)C2)CC(=O)[C@H](C)C=C(C)[C@@H](O)[C@@H](OC)C(=O)[C@H](C)C[C@H](C)/C=C/C=CC=C1C", "Potency": "inactive"},
      {"smiles": "C[N+](C)(C)CCOP(=O)(O)OP(=O)([O-])OC[C@H]1O[C@@H](n2ccc(N)nc2=O)[C@H](O)[C@@H]1O", "Potency": "inactive"},
      {"smiles": "COc1cc2c(cc1OC)[C@@H](Cc1cc(OC)c(OC)c(OC)c1)[N+](C)(CCCOC(=O)CC/C=C/CCC(=O)OCCC[N+]1(C)CCc3cc(OC)c(OC)cc3[C@H]1Cc1cc(OC)c(OC)c(OC)c1)CC2", "note": "(some centres undefined)", "Potency": "inactive"},
      {"smiles": "COC1=C(OC)C(=O)C(C/C=C(\\C)CC/C=C(\\C)CC/C=C(\\C)CC/C=C(\\C)CC/C=C(\\C)CC/C=C(\\C)CC/C=C(\\C)CC/C=C(\\C)CC/C=C(\\C)CCC=C(C)C)=C(C)C1=O", "Potency": "inactive"},
      {"smiles": "C[C@@H]1O[C@@H]1P(=O)(O)O", "Potency": "inactive"},
      {"smiles": "C=C1C(=C/C=C2\\CCC[C@]3(C)[C@@H]([C@H](C)CCCC(C)C)CC[C@@H]23)C[C@@H](O)C[C@@H]1O", "Potency": "inactive"},
      {"smiles": "C=CC1=C(C(=O)O)N2C(=O)[C@@H](NC(=O)/C(=N/OCC(=O)O)c3csc(N)n3)[C@H]2SC1", "note": "(stereo in doubt)", "Potency": "inactive"},
      {"smiles": "NC(=O)[C@H]1O[C@@H](O)[C@H](O)[C@@H](O)[C@@H]1O", "Potency": "inactive"},
      {"smiles": "CC/C=C\\C/C=C\\C/C=C\\C/C=C\\C/C=C\\C/C=C\\CCC(=O)O", "Potency": "inactive"},
      {"smiles": "COc1cc2c(c(OC)c1OC)-c1c(cc3c(c1OC)OCO3)C[C@@H](C)[C@](C)(O)C2", "Potency": "inactive"},
      {"smiles": "C[C@H](NCCc1ccc(O)cc1)[C@H](O)c1ccc(O)cc1", "Potency": "inactive"},
      {"smiles": "COc1ccc(/C=C/C(=O)O)cc1", "Potency": "inactive"},
      {"smiles": "CCCCCCCCCC(=O)NO", "Potency": "inactive"},
      {"smiles": "CN1C(=O)C[C@@H](C(=O)N[C@@H](Cc2cnc[nH]2)C(=O)N2CCC[C@H]2C(N)=O)NC1=O", "Potency": "inactive"},
      {"smiles": "C[N+]1(CCCCC[N+]2(C)CCCC2)CCCC1", "Potency": "inactive"},
      {"smiles": "COc1ccc(/C=N/NC(=O)c2ccncc2)c(C(=O)O)c1OC", "Potency": "inactive"},
      {"smiles": "C[C@@H]1O[C@@H](OC[C@H]2O[C@@H](Oc3c(-c4ccc(OCCO)c(OCCO)c4)oc4cc(OCCO)cc(O)c4c3=O)[C@H](O)[C@@H](O)[C@@H]2O)[C@H](O)[C@H](O)[C@H]1O", "Potency": "inactive"},
      {"smiles": "CCCCN(CCCC)C(=S)[S-].CCCCN(CCCC)C(=S)[S-].[Zn+2]", "Potency": "inactive"},
      {"smiles": "C=CC1=C(C(=O)O)N2C(=O)[C@@H](NC(=O)/C(=N\\O)c3csc(N)n3)[C@H]2SC1", "note": "(stereo in doubt)", "Potency": "inactive"},
      {"smiles": "CN1[C@@H](CC(=O)c2ccccc2)CCC[C@H]1C[C@H](O)c1ccccc1", "Potency": "inactive"},
      {"smiles": "CCN(CC)C(=O)c1cccnc1", "Potency": "inactive"},
      {"smiles": "C[C@]12O[C@H](C[C@]1(O)CO)n1c3ccccc3c3c4c(c5c6ccccc6n2c5c31)CNC4=O", "Potency": "inactive"},
      {"smiles": "CCC[C@@H]1C[C@@H](C(=O)N[C@@H]([C@H]2O[C@H](SC)[C@H](OP(=O)(O)O)[C@@H](O)[C@H]2O)[C@H](C)Cl)N(C)C1", "Potency": "inactive"},
      {"smiles": "O=C(O)COc1ccccc1/C=N/NC(=O)c1ccncc1", "Potency": "inactive"},
      {"smiles": "C/C(=C(/CCO)SSCC1CCCO1)N(C=O)Cc1cnc(C)nc1N", "note": "(centres undefined)", "Potency": "inactive"},
      {"smiles": "CCCCCCCCCCCCOS(=O)(=O)O", "Potency": "inactive"},
      {"smiles": "NC(=O)CC[C@@H]1NC(=O)[C@H](Cc2ccccc2)NC(=O)[C@H](Cc2ccc(O)cc2)NC(=O)[C@@H](N)CSSC[C@@H](C(=O)N2CCC[C@H]2C(=O)N[C@@H](CCCN=C(N)N)C(=O)NCC(N)=O)NC(=O)[C@H](CC(N)=O)NC1=O", "Potency": "inactive"},
      {"smiles": "NCC1CCC(C(=O)O)CC1", "note": "(centres undefined)", "Potency": "inactive"},
      {"smiles": "O=C1CCC(c2ccccc2)(C2CCN(Cc3ccccc3)CC2)C(=O)N1", "note": "(centres undefined)", "Potency": "inactive"}
    ]}
  ]
}
